# Measurements taken from PubChem BioAssay (NCATS).
# Inconclusive results are not listed. Entries that show only a call come without a potency. Unmarked numbers belong to inactive results. Active and inactive are the calls of the source. Calls come from the whole dose curve; as a rule, active = well fitted cell-killing curve with a large enough effect; inconclusive = small, poorly fitted or top-dose-only effect, or effect the other way; inactive = no such curve, though single readings can be large or run the other way.
# Legend:
# [1] = Quantitative High-Throughput drug screen in 47 multiple myeloma cell lines against the NCATS MIPE library collection: OPM1_PLB cell viability assay (AID 1918989); note: nearly all actives have a fitted effect of over 40% in size
# How it was run: (§1)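 MIPE 4.0 approved/investigational drugs; 500 cells/well; 48 h 37 °C humidified 5% CO2; CTG luminescence readout; DMSO = 100%, media = 0% viability.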
# [2] = Quantitative High-Throughput drug screen in 47 multiple myeloma cell lines against the NCATS MIPE library collection: SKMM1_PLB cell viability assay (AID 1919863); details: SKMM1 myeloma viability, CellTiter-Glo ATP, 48 h; viability: active compounds read low; note: nearly all actives have a fitted effect of over 35% in size; for viability: series mostly up to about 46 µM
# How it was run: as §1
# [3] = Quantitative High-Throughput drug screen in 47 multiple myeloma cell lines against the NCATS MIPE library collection: XG6_PLB cell viability assay (AID 1919865); note: nearly all actives have a fitted effect of over 40% in size
# How it was run: as §1
# [4] = Quantitative High-Throughput drug screen in 47 multiple myeloma cell lines against the NCATS MIPE library collection: XG1_PLB cell viability assay (AID 1919866); note: nearly all actives have a fitted effect of over 35% in size
# How it was run: as §1
# [5] = Quantitative High-Throughput drug screen in 47 multiple myeloma cell lines against the NCATS MIPE library collection: VP6_DJ cell viability assay (AID 1919867); note: nearly all actives have a fitted effect of over 40% in size
# How it was run: as §1
# [6] = Quantitative High-Throughput drug screen in 47 multiple myeloma cell lines against the NCATS MIPE library collection: UTMC2_PLB cell viability assay (AID 1919868); note: nearly all actives have a fitted effect of over 55% in size
# How it was run: as §1
# [7] = Quantitative High-Throughput drug screen in 47 multiple myeloma cell lines against the NCATS MIPE library collection: PE2_PLB cell viability assay (AID 1919869); note: nearly all actives have a fitted effect of over 35% in size
# How it was run: as §1
# [8] = Quantitative High-Throughput drug screen in 47 multiple myeloma cell lines against the NCATS MIPE library collection: PCM6_Riken cell viability assay (AID 1919870); note: nearly all actives have a fitted effect of over 30% in size
# How it was run: as §1
# [9] = Quantitative High-Throughput drug screen in 47 multiple myeloma cell lines against the NCATS MIPE library collection: U266_ATCC cell viability assay (AID 1919864); note: nearly all actives have a fitted effect of over 35% in size
# How it was run: as §1
# [10] = Quantitative High-Throughput drug screen in 47 multiple myeloma cell lines against the NCATS MIPE library collection: RPMI8226_ATCC cell viability assay (AID 1919871); note: nearly all actives have a fitted effect of over 30% in size
# How it was run: as §1
# Potency is the fitted concentration of half-maximal effect.
SMILES,Potency [1],viability [2] [%],Potency [3],Potency [4],Potency [5],Potency [6],Potency [7],Potency [8],Potency [9],Potency [10],Potency [2]
S=c1nc[nH]c2nc[nH]c12,1.66 µM (active),104,2.35 µM (active),1.66 µM (active),5.26 µM (active),14.8 µM (active),4.18 µM (active),5.9 µM (active),,,
Cc1cc(Cl)ccc1OCCCC(=O)NO,20.9 µM (active),,1.05 µM (active),1.05 µM (active),3.72 µM (active),9.35 µM (active),7.43 µM (active),2.35 µM (active),14.8 µM (active),inactive,
CCOC(=O)C1=C[C@@H](OC(CC)CC)[C@H](NC(C)=O)[C@@H](N)C1,inactive,108,inactive,inactive,inactive,,inactive,inactive,,inactive,
CCCCN(CCCC)CCC(O)c1cc2c(Cl)cc(Cl)cc2c2cc(C(F)(F)F)ccc12 (stereo unspecified),18.7 µM (active),,26.4 µM (active),18.7 µM (active),18.7 µM (active),,,,inactive,inactive,
CCCCC(CC)COC(=O)C(C#N)=C(c1ccccc1)c1ccccc1 (stereo unspecified),inactive,130,,inactive,inactive,,inactive,,,,
C[C@]12CCC(=O)C=C1CC[C@@H]1[C@H]2[C@@H](O)C[C@@]2(C)[C@H]1CC[C@]2(O)C(=O)CO,inactive,138,18.7 µM (active),,14.8 µM (active),,inactive,,,,
CC(S)C(=O)NCC(=O)O (stereo unspecified),inactive,132,inactive,inactive,,,inactive,inactive,,inactive,
CCOC(=O)c1c(C)n(C)c2ccc(O)cc12,inactive,121,inactive,6.62 µM (active),,,inactive,,,inactive,
O=C(OC1C[C@H]2CC[C@@H](C1)[N+]21CCCC1)C(O)(c1ccccc1)c1ccccc1 (stereo partly specified),inactive,138,inactive,inactive,,inactive,inactive,inactive,,inactive,
COc1cc2c(N3CCN(C(=O)Nc4ccc(OC(C)C)cc4)CC3)ncnc2cc1OCCCN1CCCCC1,9.35 µM (active),,18.7 µM (active),13.2 µM (active),8.33 µM (active),4.18 µM (active),16.6 µM (active),,23.5 µM (active),,
CCN(CCO)CCCC(C)Nc1ccnc2cc(Cl)ccc12 (stereo unspecified),inactive,,inactive,inactive,inactive,,,inactive,inactive,inactive,
CC1Cc2ccccc2N1NC(=O)c1ccc(Cl)c(S(N)(=O)=O)c1 (stereo unspecified),inactive,,inactive,inactive,,,inactive,,6.62 µM (active),,
Cc1ccc(C(=O)c2cc(O)c(O)c([N+](=O)[O-])c2)cc1,,,23.5 µM (active),,,26.4 µM (active),23.5 µM (active),,,,
O=C(O)c1cc(=O)c2c(OCC(O)COc3cccc4oc(C(=O)O)cc(=O)c34)cccc2o1,,125,inactive,inactive,5.26 µM (active),,inactive,inactive,,,
Clc1ccc2c(N3CCN(CCCN4CCN(c5ccnc6cc(Cl)ccc56)CC4)CC3)ccnc2c1,,129,inactive,inactive,,inactive,inactive,,,,
Clc1ccc(C(Cn2ccnc2)OCc2ccsc2Cl)c(Cl)c1 (stereo unspecified),,,20.9 µM (active),23.5 µM (active),,,,16.6 µM (active),,,13.2 µM (active)
COc1cc(C(C)=O)ccc1OCCCN1CCC(c2noc3cc(F)ccc23)CC1,,110,,,16.6 µM (active),,,,,,
COCCCN1CCC(NC(=O)c2cc(Cl)c(N)c3c2OCC3)CC1,,,5.9 µM (active),,18.7 µM (active),,,,inactive,,
Cc1cc2c(s1)Nc1ccccc1N=C2N1CCN(C)CC1,,120,inactive,inactive,,inactive,inactive,,inactive,inactive,
COc1c2occc2cc2ccc(=O)oc12,,118,inactive,5.9 µM (active),,,inactive,,inactive,,
Cc1c(C(=O)NN2CCCCC2)nn(-c2ccc(Cl)cc2Cl)c1-c1ccc(Cl)cc1,,,26.4 µM (active),26.4 µM (active),,20.9 µM (active),,,,,
CCOC(=O)C(C)Oc1cccc2c(=O)n(CC(=O)Nc3ccc4c(c3)OCCO4)ccc12 (stereo unspecified),,,inactive,inactive,,,inactive,,,,
Cc1cc2cc3c(C)cc(=O)oc3c(C)c2o1,,,6.62 µM (active),18.7 µM (active),23.5 µM (active),,20.9 µM (active),20.9 µM (active),11.8 µM (active),20.9 µM (active),26.4 µM (active)
O=c1c(O)c(-c2cc(O)c(O)c(O)c2)oc2cc(O)cc(O)c12,,,inactive,inactive,,inactive,,,,,20.9 µM (active)
COC(=O)C1=C(C)NC(C)=C(C(=O)OCCCN2CCC(c3ccccc3)(c3ccccc3)CC2)C1c1cccc([N+](=O)[O-])c1 (stereo unspecified),,122,inactive,inactive,inactive,inactive,inactive,,,,
CC(=O)O[C@H]1C(=O)[C@@]2(C)C([C@H](OC(=O)c3ccccc3)[C@]3(O)C[C@H](OC(=O)[C@H](O)[C@@H](NC(=O)c4ccccc4)c4ccccc4)C(C)=C1C3(C)C)[C@]1(OC(C)=O)CO[C@@H]1C[C@@H]2O (stereo partly specified),,,,inactive,inactive,,inactive,inactive,inactive,,0.0033 µM (active)
